Cardio protect = modulators protecting cardiomyocytes from myocardial damage. H9c2 cardiomyocytes, H2O2 injury protection, ATPLite, 2 h. protection from H2O2 cell death, % at 20 µM. actives 0.63% (n = 360,000). AID 588492;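 active = compounds giving at least 50% protection of heart cells from peroxide-induced death in the single-dose screen, raw or plate-pattern-corrected value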;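 note: 0% = DMSO wells with peroxide and 100% = DMSO wells without peroxide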
GalR3 antagonist = antagonists of human GalR3. O60755. HEK293 GalR3-CNG cAMP membrane potential fluorescence; galR3 body fused to GalR1 C-terminus. inhibition, % at 3 µM. actives 0.44% (n = 360,000);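 active = inhibition above the screen-wide average plus 3 SD, cut at about 13% in these data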;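 note: forskolin and galanin both at EC90 stimulate the cells; cAMP rise reported by CNG channel membrane potential dye signal; 0% = forskolin plus galanin with DMSO and 100% = forskolin alone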
Target sequence (O60755 1-299 limits assumed): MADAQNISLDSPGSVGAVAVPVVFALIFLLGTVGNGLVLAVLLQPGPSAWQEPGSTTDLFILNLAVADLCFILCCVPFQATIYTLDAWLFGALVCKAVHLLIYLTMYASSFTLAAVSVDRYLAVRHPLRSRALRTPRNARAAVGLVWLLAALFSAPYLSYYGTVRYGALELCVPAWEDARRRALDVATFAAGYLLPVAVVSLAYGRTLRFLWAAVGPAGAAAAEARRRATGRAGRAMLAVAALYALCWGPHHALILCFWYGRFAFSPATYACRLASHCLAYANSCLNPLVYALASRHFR
COUP-TFII inh = inhibitors of human COUP-TFII (NR2F2) | P24468 | HEK293T NGFI-A luciferase reporter, luminescence | inhibition, % at 8.6 µM | actives 0.7% (n = 370,000);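 active = inhibition above a per-plate cutoff, mean inhibition of test wells between control levels plus 3 SD, cut at about 38% in these data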;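 note: cells cotransfected with COUP-TFII expression vector driving the NGFI-A reporter; 0% = median of COUP-TF2 test wells and 100% = reporter-only cells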
Target sequence (P24468 whole entry, looked up): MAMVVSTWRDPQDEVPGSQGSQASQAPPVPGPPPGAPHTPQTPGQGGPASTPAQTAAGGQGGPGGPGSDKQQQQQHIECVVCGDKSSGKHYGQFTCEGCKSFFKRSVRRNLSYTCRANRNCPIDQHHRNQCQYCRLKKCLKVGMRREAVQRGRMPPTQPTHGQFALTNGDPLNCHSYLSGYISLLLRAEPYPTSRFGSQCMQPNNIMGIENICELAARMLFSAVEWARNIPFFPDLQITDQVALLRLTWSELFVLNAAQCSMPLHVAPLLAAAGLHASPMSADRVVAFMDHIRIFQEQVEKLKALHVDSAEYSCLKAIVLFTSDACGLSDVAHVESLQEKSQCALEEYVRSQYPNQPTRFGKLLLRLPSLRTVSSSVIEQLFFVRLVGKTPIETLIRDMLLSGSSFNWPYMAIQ
GAA850 FXN act = increases GAA850 frataxin promoter reporter activity; HEK293 lucGAA850 FXN promoter luciferase reporter, 24 h; percent of 10 µM SAHA response; activation, % at 6 µM; actives 0.56% (n = 360,000); AID 540364;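 active = activation above the average of all compounds screened plus 3 SD, cutoff fixed separately per campaign, cut at about 7.5% in these data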;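 note: 0% = DMSO wells and 100% = 10 µM SAHA wells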
SMARCA2 act = activators of SMARCA2 function. MG213 cells, MMTV-luciferase reporter, dexamethasone, overnight. activation, % at 9.1 µM. actives 1% (n = 370,000). AID 652017; in the data active = activation above about 7.8%;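 note: 0% = vehicle wells and 100% = reference activator wells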
Gli-Sufu block = blocks Gli-Sufu signaling in a luciferase reporter; Sufu-KO-LIGHT fibroblasts, Gli luciferase reporter luminescence; inhibition, % at 5 µM; actives 0.74% (n = 340,000); AID 588413;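 active = inhibition above about 55%, limit read from the data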;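 note: 0% = DMSO-treated cells and 100% = wells with medium but no cells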
GalR3 conf = confirmation of human galanin receptor 3 antagonists | shares compounds with GalR3 antagonist | HEK293 GalR3 CNG cAMP biosensor, membrane potential fluorescence; galR3 fused to GalR1 carboxy tail; challenged with forskolin and galanin at EC90 | inhibition, % at 3 µM | actives 59% (n = 1,600) | AID 652245;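 active = inhibition above the primary screen's cutoff, the mean inhibition of all screened compounds plus 3 SD, cut at about 13% in these data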;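 note: 0% = forskolin plus galanin and 100% = forskolin alone with DMSO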
CNG parental = parental cell agonism counter-screen for GalR3 antagonists | shares compounds with GalR3 antagonist | HEK293-CNG parental cells, cAMP membrane potential fluorescence; normalised: DMSO wells 0%, forskolin wells 100% | AID 652268 | actives 10% (n = 1,600) | activation, % at 3 µM; in the data active = activation above about 1.3%
Gal4-VP16 ctr = VP16 inhibition counter-screen for COUP-TFII. HEK293 Gal4-VP16 luciferase reporter, luminescence. inhibition, % at 8.5 µM. actives 25% (n = 2,500). shares compounds with COUP-TFII inh; in the data active = inhibition above about 13%
COUP-TFII conf = COUP-TFII (NR2F2) inhibition, confirmation assay; shares compounds with COUP-TFII inh; HEK293 NGFI-A luciferase reporter, luminescence; inhibition, % at 8.5 µM; actives 45% (n = 2,500);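 active = mean inhibition over three repeats above a set limit taken from the earlier primary screen, cut at about 38% in these data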;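 note: 100% = cells given the luciferase reporter alone without the COUP-TF2 vector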
Active calls of the source: *; x = no result given. Hits are enriched below; roughly 3.4% of the tested compounds scored in any of these assays.

SMILES	Cardio protect	GalR3 antagonist	COUP-TFII inh	GAA850 FXN act	SMARCA2 act	Gli-Sufu block	GalR3 conf	CNG parental	Gal4-VP16 ctr	COUP-TFII conf
COc1ccccc1OCC(=O)NCCC1=CCCCC1	3.9	x	3.6	0.1	-1.6	-24.6	2.7	0.5	x	x
COc1ccc(-c2oc3ccc(N4CCOCC4)cc3c2C#CCO)cc1	20.4	57.3*	71.4*	-5.2	-2.5	8.4	29.6*	-0.6	5.0	53.4*
Cc1cc(C(=O)NC2CCCc3c2cnn3-c2ccc(C(C)(C)C)cc2)nn1C (centres undefined)	-16.3	97.0*	64.0*	-3.7	-4.1	57.5*	106.2*	-0.5	3.4	70.7*
CC(C)(C)/C(O)=C(/C#N)c1nc2ccccc2[nH]1	10.5	-7.0	10.6	-1.1	-4.5	2.4	x	x	x	x
COc1cc(NC(=O)COc2cc(O)c3c(c2)OC(C)(C)CC3=O)cc(OC)c1OC	-16.7	44.8*	81.3*	-8.1	-2.5	69.5*	101.5*	0.2	3.0	80.6*
O=C(Nc1ccc(S(=O)(=O)N2CCCCC2)cc1)c1ccc(CN2CCc3ccccc3C2)cc1	-10.4	105.9*	70.0*	-5.2	-3.6	-6.2	105.1*	-0.6	17.7*	80.2*
CCCCOCCCNC(=O)C[C@@H]1C[C@@]2(C(=O)OCC)CCC=C2N(Cc2ccc3c(c2)OCO3)C1=O	x	-5.8	-5.1	x	0.8	x	x	x	x	x
COc1ccc(-c2ccc3oc(-c4ccc(OC)cc4)c(C#CCO)c3c2)cc1	-18.8	95.0*	45.2*	-7.0	-3.2	5.5	109.5*	-1.2	-4.6	69.8*
Cc1ccc2c(c1)-c1c(cnn1CC(=O)NCCc1cccc(F)c1)CO2	x	x	8.0	x	-6.1	x	x	x	x	x
O=C(c1ccc(S(=O)(=O)c2ccc(F)cc2)c([N+](=O)[O-])c1)N1CCCCCC1	-12.6	43.9*	42.7*	-3.2	-5.3	48.5	48.9*	-0.5	18.0*	22.2
CCOc1ccc(-c2cc(C(=O)Nc3ccc(C)c(NS(C)(=O)=O)c3)[nH]n2)c(C)c1	-9.9	13.8*	62.4*	0.1	-3.5	x	99.1*	-0.7	-5.6	21.6
CCCn1c(C)cc(C(=O)CN2C(=O)c3ccccc3C2=O)c1C	-8.3	0.8	-33.8	6.9	7.0	-45.9	x	x	x	x
CCN1CCN(c2ccc(NC(=O)c3cc(OC)c(OC)c(OC)c3)cc2)CC1	7.7	-0.6	-7.6	0.3	-1.5	6.2	x	x	x	x
Cc1cc2c(NCCc3ccccc3)ncnc2s1	-14.5	96.8*	50.0*	-1.1	-3.5	x	98.4*	0.3	-132.7	28.6
CCCCCCCCCn1ccc(=N)cc1	-13.1	95.6*	76.9*	-8.4	-10.9	88.8*	109.5*	0.2	21.8*	82.3*
O=C(O)C1CC(=O)N(CCc2ccccc2)C1 (centres undefined)	-5.8	-3.3	16.2	-1.6	-1.6	0.1	x	x	x	x
CC(C)c1ccc(CN2CCN(C(=O)CSc3nnnn3C3CC3)CC2)cc1	-6.0	96.7*	63.3*	-4.2	-4.6	5.7	106.5*	-0.3	0.9	50.6*
CC(C)(C)c1ccc(C(=O)Nc2ccc(CN3CCS(=O)(=O)CC3)cc2)cc1	-3.9	33.9*	47.4*	-1.5	-9.0	-9.0	103.4*	-0.5	-16.0	31.8
COC(=O)c1ccc(NC(=O)c2ccc(CN3CCOCC3)cc2)cc1	9.0	92.3*	47.5*	1.3	-6.1	-5.5	4.5	0.0	-3.9	15.8
C=C1C(=O)O[C@@H]2[C@H]3O[C@]3(C)CC/C=C(\C)CC[C@@H]12	8.5	-4.8	-12.2	-0.7	0.0	-0.1	x	x	x	x
Cc1oc(-c2ccc(Cl)cc2)nc1CN1CCCC(C(=O)N2CCN(C(=O)c3ccco3)CC2)C1 (centres undefined)	-15.7	83.7*	73.8*	-5.0	-2.2	-1.7	100.9*	1.2	13.5*	62.8*
CC(C)n1nnc(-c2ccc(OCc3ccccc3F)cc2)n1	-6.3	-8.0	-75.2	3.2	4.8	-71.0	x	x	x	x
Cc1ccc(-c2nc3ccc(Br)cn3c2Cc2cccc(F)c2)cc1	-6.8	-6.2	-44.4	x	6.2	x	x	x	x	x
CCSc1nc2c(c(=O)n(C)c(=O)n2C)n1Cc1ccc(Cl)cc1	19.1	0.0	-5.5	0.8	1.1	-1.9	x	x	x	x
CC1CN(c2nc3ccccc3nc2SCC(=O)N2CCN(S(=O)(=O)c3ccc(F)cc3)CC2)CC(C)O1 (centres undefined)	x	x	24.6	x	-3.6	x	x	x	x	x
SMILES	Cardio protect	GalR3 antagonist	COUP-TFII inh	GAA850 FXN act	SMARCA2 act	Gli-Sufu block	GalR3 conf	CNG parental	Gal4-VP16 ctr	COUP-TFII conf
CCOc1ccc(N=Nc2ccc(O)c3ncccc23)cc1	27.1	-9.8	-18.7	1.8	1.9	-13.6	x	x	x	x
CCC(C)N1CC(=O)N2C(c3ccc(OC)cc3OC)c3[nH]c4ccccc4c3C[C@H]2C1=O (some centres undefined)	-3.0	-9.2	-8.6	1.1	-1.4	-3.8	x	x	x	x
O=C(Nc1ccc(S(=O)(=O)Nc2ccccc2)cc1)c1ccc(CN2CCOCC2)cc1	-15.4	98.2*	69.0*	-4.5	-6.4	25.0	109.8*	-0.7	9.3	24.9
O=C(NNC(=O)c1ccc(-c2ccccc2)cc1)Nc1ccc(F)cc1F	8.7	-2.7	-30.4	-1.9	-1.4	10.2	x	x	x	x
Cc1cccc(-n2ncc3c2CCCC3NC(=O)c2ccncc2)c1C (centres undefined)	-24.8	89.7*	63.8*	-3.4	-3.7	x	110.7*	-0.5	1.6	48.7*
CCn1cc(C(=O)NC2CCCc3c2cnn3-c2cccc(C)c2C)cn1 (centres undefined)	-15.8	97.0*	63.5*	-7.5	-4.7	x	113.9*	-0.5	-4.1	50.0*
CCOC(=O)c1ccc(NC(=O)c2ccc(C)c(S(=O)(=O)N3CCOCC3)c2)cc1	-2.6	98.4*	80.7*	-10.5	-2.8	-12.4	106.8*	-0.3	6.0	81.5*
Cc1ccc(Cn2ncc3c(N4CCN(Cc5ccc(Cl)cc5)CC4)ncnc32)cc1	-13.0	53.2*	38.6*	-5.1	-4.9	-3.2	68.9*	0.7	10.7	50.7*

Source: PubChem BioAssay (several laboratories)
